# KDM5B inh: inhibitors of human KDM5B histone demethylase. Q9UGL1. KDM5B demethylase, FDH-coupled NADH fluorescence (FDH is formaldehyde dehydrogenase). Potency, µM (series often up to 57.7 µM), usual class: inhibitors. 220,000 tested, 2.6% active. AID 1347165; active = well fitted inhibition curve with a large enough effect; also: 0% is about no effect; nearly all actives have a fitted effect of over 70% in size
#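 Measured: NADH fluorescence change, 30 min, RT. System: KDM5BΔAP 200 nM final, H3K4me3 peptide, α-KG, Fe(II), ascorbate, NAD⁺ plus FDH, pH 7.5 HEPES. Compounds: titrated, 10 min pre-incubation with enzyme.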
# Numbers without * were called inactive; i = inactive. Many of the other results were omitted from the sample, so hits are more common in it than they were. Potency is read from the fitted curve at half-maximal effect.
SMILES,KDM5B inh
CN(C)c1cccc(-c2nc(C3CC(=O)N(c4ccc(F)cc4)C3)no2)c1 (stereo not given),35µM*
COCCn1ccc2c(C3=CCOCC3)nc(-c3cccc(O)c3)cc21,40µM*
Cn1cnc2c1c(=O)n(CC(=O)N(Cc1ccc(F)cc1)C1CC1)c(=O)n2C,i
COC(=O)CNC(=O)c1cc(-c2cccnc2)c2nncn2n1,100µM*
CCN(Cc1ccco1)C(=O)c1cc2cc(Br)ccc2[nH]1,i
O=C(CCC1CCCC1)N1CCC2(CC1)CC(N(Cc1ccccc1)C1CC1)CCO2 (stereo not given),i
COc1ccc(-c2onc(C)c2C(=O)NCc2c(OC)cc(OC)cc2OC)cc1,i
COC(CNC(=O)C1CCN(c2ncnc3sc4c(c23)CCC4)CC1)OC,i
COC(=O)c1ccc(Oc2coc3cc(OCc4ccc(C)cc4)ccc3c2=O)cc1,i
COc1ccc(CCC(=O)N[C@@H]2CN(c3ccncn3)C[C@H]2CN(C)C)cc1,i
Cc1cc(NC(=O)c2ccc3c(c2)OCCN(C2CCC2)C3)ccc1F,i
COc1ccc(-c2nc(N3CCOCC3)cc3c2CN(Cc2cnn(C)c2)C3=O)cc1OC,i
COc1ccc(S(=O)(=O)N2C[C@@H]3C[C@H](C2)c2ccc(NS(=O)(=O)c4cccc(F)c4)c(=O)n2C3)cc1,i
O=C(c1ccc(F)cc1)N1CCC[C@H]1c1nc(-c2ccccc2)no1,i
CN(C)CCN(C)C(=O)c1ccc(-c2ncc3cnc(-c4cccc(F)c4)cn23)cc1,40µM*
C[S+](=O)([O-])c1ccc(-c2cc(C(=O)N3CCCC3)nn3cccc23)cc1,i
Cc1cccc2nnc(N3CCN(C(=O)c4ccco4)CC3)n12,22µM*
CC(C)c1noc(-c2ccn3c(CNC(=O)c4ccccc4)nnc3c2)n1,i
COCCNC(=O)Cn1cc(S(=O)(=O)Cc2ccc(F)cc2)c2ccccc21,i
COc1cc(F)ccc1-c1cc(C(=O)NCc2cccnc2)c2c(c1)N(C)CCO2,28µM*
CCN1C(=O)C(NC(=O)C(=O)NCCc2c[nH]c3ccc(Cl)cc23)c2ccccc21 (stereo not given),i
O=C(CS(=O)(=O)c1ccc(F)cc1)N1CCOCC1,i
O=c1c2nc(NCc3cccs3)ccc2ncn1Cc1ccccc1,40µM*
CCC(=O)Nc1ccc(Cl)c(NC(=O)c2ccc3c(c2)OCO3)c1,i
O=C1Nc2ccccc2CN(Cc2ccc(C(F)(F)F)cc2)C12CCNCC2,50µM*
SMILES,KDM5B inh
COc1ccc(-c2nc3c(c(-c4ccccc4)n2)CN(C(=O)Nc2ccccc2)CC3)cc1,i
COc1cc2c(cc1OC)C(c1ccc(C)cc1)OC2=O (stereo not given),i
O=C(Cc1ccccc1Cl)NCc1cccc(C(=O)Nc2ccccc2)c1,i
CCN(CC)C(=O)CN1CCCN(C(=O)c2cc3ccccc3n2C)CC1,i
CC(C)N(C(=O)CSc1ccc(F)cc1)c1ccccc1,i
COc1ccc(S(=O)(=O)Nc2cccc(CCc3nc4ccccc4n3C)c2)cc1OC,i
CC(=O)c1ccc(NC(=O)O[C@@H]2CO[C@H]3[C@@H]2OC[C@@H]3n2nnnc2-c2ccccc2)cc1,i
O=C1CC2(CCN(C(=O)c3ccc4c(c3)OCO4)CC2)Oc2ccccc21,25µM*
O=C(Cn1c(=O)n2nc(-c3cccc(F)c3)nc2c2ccccc21)NCc1ccc(Cl)cc1,i
Cc1noc(-c2ccc3c(c2)OCO3)c1C(=O)NC(C)CCc1ccccc1 (stereo not given),28µM*
Cn1nnnc1C1CCCN(C(=O)CC2CCCC2)C1 (stereo not given),i
O=C(Cc1c[nH]c2ncc(-c3cccnc3)cc12)N1CCN(c2ccccn2)CC1,i
O=C(NCc1ccccc1)C1CCCN(C(=O)c2ccc3cc[nH]c3c2)C1 (stereo not given),i
CN(C)C(=O)c1ccn2cncc2c1,35µM*
COc1ccc(Cl)cc1C(=O)N(C1CCCCC1)C1CCCCC1,i
O=C(c1cccc(Cl)c1)N1CCN(c2nc3ncccc3o2)CC1,i
N#Cc1ccccc1NC(=O)CSc1nncn1CCc1cccs1,i
CCn1cc(CN2CCC(N3C(=O)C4(CCCCC4)C3c3ccccc3)CC2)cn1 (stereo not given),i
O=C(CCC1CCCC1)N1CCC(c2noc(COc3ccc(F)cc3)n2)C1 (stereo not given),i
CCc1nc2ccccc2n1CC(O)c1ccc(F)cc1 (stereo not given),i
Cn1cnnc1SCc1coc(-c2cccc(Cl)c2)n1,i
CN(C)c1ccc(C(=O)N2CC[C@@H](CC(=O)O)[C@@H](CCN3CCN(c4cccc(C(F)(F)F)c4)CC3)C2)cc1,i
COc1ccc(C(=O)NC2CC2)cc1,i
Cc1cc(Cl)ccc1NC(=O)Cn1nc(C)c2ccccc2c1=O,i
O=C(CNC(=O)c1nn(Cc2ccccc2)c(=O)c2ccccc12)Nc1ccc(F)c(F)c1,i
SMILES,KDM5B inh
c1cc(-c2nnc([C@H]3CCN(CC4CCCCC4)C3)o2)ccn1,i
COc1cccc(-c2cc(C(=O)NCCc3cccs3)[nH]n2)c1,i
Cn1ccc2c(C(=O)NCCC(N)=O)nc(-c3cccc(CO)c3)cc21,i
Brc1ccc2[nH]cc(/C=N/n3cnnc3)c2c1,i
CCc1cccc2sc(N3CCN(C(=O)C4CC4)CC3)nc12,i
Cc1cn2nc(C(=O)NC3CCCCC3)cc2c(N2CCCC2)n1,28µM*
O=C(/C=C/c1cc2ccccc2nc1N1CCOCC1)c1cccc(O)c1,i
C=CCNCc1ccc(-c2ccc(C(C)O)cc2)o1 (stereo not given),i
CS(=O)(=O)CCCN,i
Fc1ccc(CN2CCC3(CC(Cc4ccccc4)=NO3)C2)cc1 (stereo not given),32µM*
Cc1nc2ncccn2c1C(=O)N1CCn2nc(CO)cc2C1,32µM*
Cc1nn2c(c1-c1ccccc1OCc1ccccc1)N(C(=O)CN1CCOCC1)CCC2,i
CCN(CC)c1ccc(NC(=O)c2ccc(S(=O)(=O)Nc3ccccc3C)cc2)cc1,i
CC(Sc1ncnc2nc[nH]c12)C(=O)Nc1ccccc1Cl (stereo not given),i
O=C1CC(c2ccccc2)Cc2[nH]c(=O)c(-c3nc(-c4ccc(Cl)cc4)cs3)cc21 (stereo not given),i
CC(=O)Nc1ccc(S(=O)(=O)N[C@H]2CO[C@H]3[C@@H]2OC[C@H]3OC(=O)Nc2ccc(Oc3ccccc3)cc2)cc1,i
Cc1nn(CC(=O)c2cc(C)n(C(C)C)c2C)c(=O)c(C#N)c1C,i
CCN(CC)CCCOC(=O)c1ccccc1,i
CCc1ccc(N2CC(c3noc(-c4ccccc4)n3)CC2=O)cc1 (stereo not given),i
CC1=CC(C)(C)NC(=S)N1c1cc(C)ccc1C,i
OC[C@@H]1O[C@H](CNCc2cccc(Cl)c2)[C@H](N2CCOCC2)[C@@H]1O,i
COc1cccc(NC(=O)N2CCC(Cn3cc(C4CCCC4)nn3)CC2)c1,i
CCn1nc(C(=O)Nc2ccc(OCC(C)C)c(Cl)c2)c2ccccc2c1=O,i

# Screening data: PubChem, National Center for Advancing Translational Sciences (NCATS)
